Reference: PubChem BioAssay (NCI)
The panel holds about 83,000 compounds, 20% with a hit somewhere; the sample as a whole holds those more often.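 Treatment: one concentration, 48 hours, 96-well format. Scoring: percent growth, with anything below 10 considered active.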 The source made the active and inactive calls.

These compounds were tested on SF-268 CNS (assay: NCI-60 one-dose screen, 48 h (100 = growth as untreated, 0 = no growth, -100 = all killed)). Conditions: 10 µM.
O=C1/C(=C\c2cn(C(=O)c3ccc(Cl)cc3)c3ccccc23)c2ccccc2N1C(=O)c1ccc(Cl)cc1 was tested, and the growth was 77.6% (inactive).
Cc1ccc(Nc2cc(C)nc(NCCCNc3ccnc4cc(Cl)ccc34)n2)cc1 was tested, and the growth was -85% (active).
In the case of Cc1cc(N(CCCNc2ccnc3cc(Cl)ccc23)Cc2ccc3c(c2)OCO3)nc(N2CCOCC2)n1, the growth was 36.6% (inactive).
For COc1cc(/C=N/NC(=O)c2ccccc2Nc2ccnc(C(F)(F)F)c2)ccc1O, the growth was 105% (inactive).
With Cc1cc(N(CCCNc2ccnc3cc(Cl)ccc23)Cc2ccc3c(c2)OCO3)nc(N2CCCCC2)n1 the growth was 3.28% (active).
With Clc1ccc2c(NCCCNc3nccc(Nc4ccc(Br)cc4)n3)ccnc2c1 the growth was -84.3% (active).
With Cc1cc(N(CCCNc2ccnc3cc(Cl)ccc23)Cc2cccs2)nc(Cl)n1 the growth was 61.9% (inactive).
In the case of Clc1ccc(Nc2ccnc(NCCCNc3ccnc4cc(Cl)ccc34)n2)cc1, the growth was -75.8% (active).
For Cc1cc(Cl)nc(N(CCCNc2ccnc3cc(Cl)ccc23)Cc2cccs2)n1, the growth was 38.6% (inactive).
For CCCCN(CCCC)c1cc(C(=O)CCCCCN)c2ccccc2n1, the growth was -58% (active).
For CN(C)CCNC(=O)c1cccn2c(=O)c3cc4ccccc4cc3nc12, the growth was -14.9% (active).
CC(C)=CCc1cc(O)cc2c1OC(C=C(C)C)C1=C2C(=O)C2=C(NCCS2(=O)=O)C1=O (stereo unspecified) was tested, and the growth was -1.83% (active).
Clc1ccc(Nc2ccnc(NCCNc3ccnc4cc(Cl)ccc34)n2)cc1 was tested, and the growth was -10.7% (active).
In the case of CN1CCC(CNc2cc(C3(C(=O)Nc4cc(C(=O)Nc5ccc(Cl)c(C(F)(F)F)c5)ccc4F)CC3)ncn2)CC1, the growth was 18.2% (inactive).
With CN1CCC2(CC1)NC(=O)c1c(c3ccc(Cl)c(Cl)c3n1C)C2C#N (stereo unspecified) the growth was 67.4% (inactive).
For O=C(Nc1cccc(Br)c1)c1cc(=O)[nH]c2ccccc12, the growth was 94.8% (inactive).
With NC(=O)CC1(c2ccccc2)CCCCC1 the growth was 98.5% (inactive).
For COC(=O)C(=C\c1ccc2c(c1)OCO2)/C(=C/c1ccc2c(c1)OCO2)C(=O)OC, the growth was 96% (inactive).
In the case of COc1ccc(Nc2cc(C)nc(NCCCNc3ccnc4cc(Cl)ccc34)n2)cc1, the growth was -54.5% (active).
CC(C)=CCc1cc(O)cc2c1OC(C=C(C)C)C1=C2C(=O)C2=C(C1=O)S(=O)(=O)CCN2 (stereo unspecified) was tested, and the growth was 2.3% (active).
With Cc1cc(Nc2ccc(Cl)cc2)nc(NCCCNc2ccnc3cc(Cl)ccc23)n1 the growth was -66.5% (active).
CC12O[C@H](C[C@@H](OC(=O)c3ccccc3)[C@H]1O)n1c3ccccc3c3c4c(c5c6ccccc6n2c5c31)C(=O)NC4=O was tested, and the growth was 61.4% (inactive).
In the case of Cc1ccc(C(=O)Nc2cccc(F)c2)cc1NC(=O)C1(c2ncnc3[nH]ccc23)CC1, the growth was 95.2% (inactive).
For COc1ccc(Nc2ccnc(NCCNc3ccnc4cc(Cl)ccc34)n2)cc1, the growth was 54.5% (inactive).
For COc1cc(Nc2ccnc(NCCNc3ccnc4cc(Cl)ccc34)n2)cc(OC)c1, the growth was 50.5% (inactive).
For CC12O[C@H](C[C@@H](O)[C@H]1O)n1c3ccccc3c3c4c(c5c6ccccc6n2c5c31)C(=O)N(CCCN)C4=O, the growth was 36.5% (inactive).
